Measured values as given in the supplement of paper PMC11001985.

compound: C#CCNC(=O)CCSSCCC(=O)NCCc1ccc(C=O)c(C=O)c1; test: lysine labeling ratio R10:1 (500 µM / 50 µM probe), SILAC-ABPP in living cells; higher = lower intrinsic lysine reactivity toward the probe, active = 2 or less; settings: HeLa; probe concentrations 500 vs 50 µM
Method in brief: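 The two probe levels, 50 µM and 500 µM, of an alkyne-tagged, disulfide-linked lysine probe were applied to living light and heavy SILAC HeLa cells in PBS at room temperature, and the labels were run in both forward and reverse orientation. Mixed lysates underwent biotin-azide click chemistry, trypsin digestion, neutravidin capture, DTT release and alkylation before LC-MS/MS on a TIMS-TOF Pro. R is the filtered median high-probe/low-probe MS1 peptide ratio for each lysine, summarised as the median over forward and reverse replicates. Nothing above 20 is reported; such values are set to 20.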

UniProt P35052, sequence (P35052 whole entry): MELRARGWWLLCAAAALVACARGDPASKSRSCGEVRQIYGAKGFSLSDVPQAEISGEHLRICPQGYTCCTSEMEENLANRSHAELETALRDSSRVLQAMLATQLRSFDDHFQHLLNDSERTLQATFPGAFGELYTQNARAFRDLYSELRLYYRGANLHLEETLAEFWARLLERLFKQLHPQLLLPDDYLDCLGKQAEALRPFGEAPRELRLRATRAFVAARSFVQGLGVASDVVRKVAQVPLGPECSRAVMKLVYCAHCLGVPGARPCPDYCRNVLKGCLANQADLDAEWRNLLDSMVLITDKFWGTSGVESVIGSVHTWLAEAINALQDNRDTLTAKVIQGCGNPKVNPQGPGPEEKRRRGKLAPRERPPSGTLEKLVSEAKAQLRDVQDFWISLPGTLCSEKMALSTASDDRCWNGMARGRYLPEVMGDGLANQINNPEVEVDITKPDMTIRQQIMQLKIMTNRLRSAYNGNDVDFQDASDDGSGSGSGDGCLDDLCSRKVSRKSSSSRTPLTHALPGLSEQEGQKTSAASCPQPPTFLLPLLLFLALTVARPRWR
UniProt P54289, sequence (P54289 whole entry): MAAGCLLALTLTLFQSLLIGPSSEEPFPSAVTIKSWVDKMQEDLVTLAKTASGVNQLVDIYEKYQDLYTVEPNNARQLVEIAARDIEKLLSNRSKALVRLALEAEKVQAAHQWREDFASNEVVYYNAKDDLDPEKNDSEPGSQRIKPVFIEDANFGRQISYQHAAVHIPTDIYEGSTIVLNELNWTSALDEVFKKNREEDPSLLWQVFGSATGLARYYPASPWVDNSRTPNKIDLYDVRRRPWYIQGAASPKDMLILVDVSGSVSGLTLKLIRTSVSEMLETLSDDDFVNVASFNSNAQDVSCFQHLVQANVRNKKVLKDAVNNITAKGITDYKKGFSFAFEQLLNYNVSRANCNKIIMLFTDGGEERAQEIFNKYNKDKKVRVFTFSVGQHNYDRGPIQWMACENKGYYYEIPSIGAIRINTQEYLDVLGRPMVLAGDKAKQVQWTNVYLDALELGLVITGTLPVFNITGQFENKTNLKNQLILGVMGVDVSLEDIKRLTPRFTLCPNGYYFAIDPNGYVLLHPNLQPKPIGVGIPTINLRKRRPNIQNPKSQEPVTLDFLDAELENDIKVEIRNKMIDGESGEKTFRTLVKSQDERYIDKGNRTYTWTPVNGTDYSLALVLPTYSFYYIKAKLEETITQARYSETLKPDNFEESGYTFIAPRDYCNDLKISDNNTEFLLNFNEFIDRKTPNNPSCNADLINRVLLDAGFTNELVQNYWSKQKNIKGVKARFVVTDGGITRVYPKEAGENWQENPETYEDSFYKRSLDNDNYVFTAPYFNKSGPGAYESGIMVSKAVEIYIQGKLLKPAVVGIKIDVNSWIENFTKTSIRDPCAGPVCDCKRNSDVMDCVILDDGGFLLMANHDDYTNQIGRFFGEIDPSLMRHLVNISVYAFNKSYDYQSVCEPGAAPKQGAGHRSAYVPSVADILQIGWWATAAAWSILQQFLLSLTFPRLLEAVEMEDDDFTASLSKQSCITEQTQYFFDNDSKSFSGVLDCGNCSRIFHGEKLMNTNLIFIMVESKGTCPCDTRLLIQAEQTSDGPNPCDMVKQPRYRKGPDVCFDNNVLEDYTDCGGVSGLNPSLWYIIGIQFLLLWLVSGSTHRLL
UniProt Q6YHK3, sequence (Q6YHK3 whole entry): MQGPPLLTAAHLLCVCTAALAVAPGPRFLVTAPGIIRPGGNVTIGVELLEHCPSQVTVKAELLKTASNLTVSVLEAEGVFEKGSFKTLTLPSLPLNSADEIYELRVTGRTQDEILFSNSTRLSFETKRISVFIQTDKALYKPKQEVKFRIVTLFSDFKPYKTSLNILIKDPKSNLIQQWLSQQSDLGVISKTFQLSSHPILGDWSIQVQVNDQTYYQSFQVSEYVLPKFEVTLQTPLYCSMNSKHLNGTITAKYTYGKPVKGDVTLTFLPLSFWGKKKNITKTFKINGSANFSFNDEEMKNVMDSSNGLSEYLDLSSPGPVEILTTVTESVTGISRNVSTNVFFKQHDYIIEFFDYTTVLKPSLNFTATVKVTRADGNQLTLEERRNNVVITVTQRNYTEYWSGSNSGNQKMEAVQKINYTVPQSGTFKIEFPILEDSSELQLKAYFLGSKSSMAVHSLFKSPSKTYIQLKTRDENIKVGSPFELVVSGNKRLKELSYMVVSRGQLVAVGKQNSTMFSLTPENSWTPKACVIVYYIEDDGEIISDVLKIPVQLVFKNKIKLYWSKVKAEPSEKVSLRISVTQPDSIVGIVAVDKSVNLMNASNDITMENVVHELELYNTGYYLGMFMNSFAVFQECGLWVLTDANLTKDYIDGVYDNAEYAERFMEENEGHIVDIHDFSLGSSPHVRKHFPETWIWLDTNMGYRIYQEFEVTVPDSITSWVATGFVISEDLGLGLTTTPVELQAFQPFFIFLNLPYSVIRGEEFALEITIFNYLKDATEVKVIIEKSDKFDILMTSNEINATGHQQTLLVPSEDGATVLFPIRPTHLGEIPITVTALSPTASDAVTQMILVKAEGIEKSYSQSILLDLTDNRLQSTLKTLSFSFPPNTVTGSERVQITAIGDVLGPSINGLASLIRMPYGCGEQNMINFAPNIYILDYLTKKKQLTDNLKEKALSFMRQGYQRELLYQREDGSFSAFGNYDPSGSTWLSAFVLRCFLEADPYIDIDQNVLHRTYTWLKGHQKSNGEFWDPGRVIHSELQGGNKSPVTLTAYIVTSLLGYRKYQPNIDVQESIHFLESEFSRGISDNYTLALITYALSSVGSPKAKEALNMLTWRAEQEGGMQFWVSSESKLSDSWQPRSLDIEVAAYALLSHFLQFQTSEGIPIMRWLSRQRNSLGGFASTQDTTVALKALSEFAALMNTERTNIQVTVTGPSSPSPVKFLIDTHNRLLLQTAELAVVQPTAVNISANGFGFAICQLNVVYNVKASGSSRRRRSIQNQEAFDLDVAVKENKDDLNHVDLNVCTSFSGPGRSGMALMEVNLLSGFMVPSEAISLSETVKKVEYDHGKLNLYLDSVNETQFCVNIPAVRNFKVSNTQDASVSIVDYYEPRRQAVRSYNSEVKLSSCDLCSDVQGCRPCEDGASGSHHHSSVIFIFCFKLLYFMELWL
UniProt Q8N441, sequence (Q8N441 whole entry): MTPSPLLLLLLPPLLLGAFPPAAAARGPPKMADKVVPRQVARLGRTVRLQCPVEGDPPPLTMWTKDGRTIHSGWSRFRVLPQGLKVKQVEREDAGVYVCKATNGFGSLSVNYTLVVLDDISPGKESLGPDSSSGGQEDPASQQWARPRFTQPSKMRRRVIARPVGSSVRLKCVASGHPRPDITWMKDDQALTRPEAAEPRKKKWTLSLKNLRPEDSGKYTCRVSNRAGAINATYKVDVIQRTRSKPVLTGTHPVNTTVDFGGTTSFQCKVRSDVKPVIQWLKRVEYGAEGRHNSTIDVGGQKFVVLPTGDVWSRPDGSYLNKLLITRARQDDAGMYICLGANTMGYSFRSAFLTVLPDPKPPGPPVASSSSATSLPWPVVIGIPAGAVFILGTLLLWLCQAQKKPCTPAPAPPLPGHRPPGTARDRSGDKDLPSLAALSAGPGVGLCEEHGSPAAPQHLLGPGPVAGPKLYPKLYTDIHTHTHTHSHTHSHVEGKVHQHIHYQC
UniProt P01893, sequence (P01893 whole entry): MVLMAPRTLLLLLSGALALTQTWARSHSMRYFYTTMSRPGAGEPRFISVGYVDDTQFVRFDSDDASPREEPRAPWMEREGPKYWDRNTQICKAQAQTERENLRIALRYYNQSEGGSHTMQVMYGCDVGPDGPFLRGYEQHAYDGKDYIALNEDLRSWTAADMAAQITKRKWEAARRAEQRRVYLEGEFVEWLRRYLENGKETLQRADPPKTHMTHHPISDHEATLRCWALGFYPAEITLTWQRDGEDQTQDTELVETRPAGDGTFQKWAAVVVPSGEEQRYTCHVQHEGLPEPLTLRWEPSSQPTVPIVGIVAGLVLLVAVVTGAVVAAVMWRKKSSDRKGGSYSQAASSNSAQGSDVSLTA
UniProt Q14697, sequence (Q14697 whole entry): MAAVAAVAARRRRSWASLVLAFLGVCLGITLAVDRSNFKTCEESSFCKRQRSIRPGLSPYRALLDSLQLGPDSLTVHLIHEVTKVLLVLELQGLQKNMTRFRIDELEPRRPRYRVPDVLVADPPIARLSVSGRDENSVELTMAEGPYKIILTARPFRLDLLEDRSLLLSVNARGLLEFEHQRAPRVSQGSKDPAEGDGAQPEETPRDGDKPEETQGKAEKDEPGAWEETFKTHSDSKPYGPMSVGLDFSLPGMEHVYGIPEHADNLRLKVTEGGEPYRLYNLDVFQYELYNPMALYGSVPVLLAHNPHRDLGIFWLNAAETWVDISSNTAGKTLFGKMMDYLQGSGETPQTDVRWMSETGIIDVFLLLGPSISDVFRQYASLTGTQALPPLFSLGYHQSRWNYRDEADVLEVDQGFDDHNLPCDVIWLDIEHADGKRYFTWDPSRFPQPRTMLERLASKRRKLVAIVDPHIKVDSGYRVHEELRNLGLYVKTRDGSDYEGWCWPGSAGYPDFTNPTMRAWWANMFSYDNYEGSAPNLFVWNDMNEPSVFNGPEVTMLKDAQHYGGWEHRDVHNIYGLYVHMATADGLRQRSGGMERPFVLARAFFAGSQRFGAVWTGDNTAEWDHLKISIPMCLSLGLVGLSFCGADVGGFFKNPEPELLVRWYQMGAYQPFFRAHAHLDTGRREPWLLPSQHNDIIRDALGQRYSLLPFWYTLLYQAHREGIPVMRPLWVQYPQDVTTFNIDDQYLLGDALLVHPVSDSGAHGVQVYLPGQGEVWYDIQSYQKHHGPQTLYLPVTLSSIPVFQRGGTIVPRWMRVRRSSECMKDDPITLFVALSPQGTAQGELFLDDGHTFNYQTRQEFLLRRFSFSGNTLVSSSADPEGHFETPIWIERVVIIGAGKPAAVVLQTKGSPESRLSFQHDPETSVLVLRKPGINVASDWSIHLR

Row | Target | lysine labeling ratio R10:1
1 | YBX1 (lysine site: K170) (UniProt P67809) | 9.44 (inactive)
2 | CACNA2D1 (lysine site: K146) (UniProt P54289) | 5.1 (inactive)
3 | UniProt Q15149 (lysine site: K1921) | 1.36 (active)
4 | FLNB (lysine site: K1955) (UniProt O75369) | 1.23 (active)
5 | UniProt P01893 (lysine site: K210) | 2.51 (inactive)
6 | UniProt Q96JJ7 (lysine site: K164) | 1.61 (active)
7 | UniProt P61160 (lysine site: K381) | 2.7 (inactive)
8 | RPS2 (lysine site: K275) (UniProt P15880) | 1.57 (active)
9 | UniProt Q8N441 (lysine site: K30) | 3.03 (inactive)
10 | GANAB (lysine site: K48) (UniProt Q14697) | 3.47 (inactive)
11 | GALNT2 (lysine site: K103) (UniProt Q10471) | 2.75 (inactive)
12 | ROR2 (lysine site: K113) (UniProt Q01974) | 6.49 (inactive)
13 | SPTAN1 (lysine site: K1141) (UniProt Q13813) | 17.4 (inactive)
14 | UniProt P55285 (lysine site: K276) | 1.67 (active)
15 | CD109 (lysine site: K1291) (UniProt Q6YHK3) | 2.41 (inactive)
16 | CALD1 (lysine site: K577) (UniProt Q05682) | 1.1 (active)
17 | GPC1 (lysine site: K383) (UniProt P35052) | 1.73 (active)
18 | G6PD (lysine site: K497) (UniProt P11413) | 3.47 (inactive)
19 | AHNAK (lysine site: K5443) (UniProt Q09666) | 0.97 (active)
20 | ANPEP (lysine site: K836) (UniProt P15144) | 0.79 (active)
21 | M6PR (lysine site: K99) (UniProt P20645) | 1.86 (active)
22 | HNRNPM (lysine site: K388) (UniProt P52272) | 6.02 (inactive)
23 | EEA1 (lysine site: K583) (UniProt Q15075) | 3.77 (inactive)
